The values below come from PubChem BioAssay (NCATS).

Several values for one entry are separate records, joined by “and”; a condition that tells them apart may be missing. Identical values can stand only once. Inconclusive results are not listed. Activity calls are given as the source filed them. Unless noted, no rule for the calls is given here.

The nature of test [1]: Immunotoxin (HA22) sensitization/mitigation study. Vehicle arm (PBS) (AID 1159510). Also: potency is read from the fitted curve at half-maximal effect.
Test [2] in a line: Immunotoxin (SS1P) sensitization/mitigation study. Vehicle arm (DMEM) (AID 1159513). Also: potency is read from the fitted curve at half-maximal effect.
Test [3] can be described thus: High-throughput drug toxicity screening in the BPDCN cell line Cal-1 (AID 1224825). As to conditions: Cal-1 BPDCN cell viability, qHTS; at 45.8 µM (top of the series). The essentials: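 Cal-1 cells, 500 per well in phenol-red-free RPMI with 10% FBS, exposed to compounds for 48 hours at 37C, 5% CO2. Viability read by CellTiter-Glo luminescence; percent activity normalized to DMSO (100%) and 9.2 uM bortezomib final (0%).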
On the technique in general: qHTS replaces the single test concentration by a dilution series.

Test [4] in a line: qHTS assay for measurement of the activity of small molecule inhibitors on Zika virus induced Caspase-3 activity in human iPSC derived neural progenitor cells (hNPCs) (AID 1224857; active = well fitted curve in the direction sought with a large enough effect; an effect the other way counts as inactive or inconclusive; also: % of control where 0% means no effect; nearly all actives have a fitted effect of over 65% in size). A digest of the protocol:
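Zika virus (2 FFU/cell) infection of human iPSC-derived NPCs, 6 h, following 1 h compound preincubation. Read-out: Caspase-Glo 3/7 luminescence.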

A short description of test [5]: qHTS assay for measurement of the activity of small molecule inhibitors on Zika virus induced Caspase-3 activity in human astrocytoma cells (AID 1224859; active = well fitted curve in the direction sought with a large enough effect; an effect the other way counts as inactive or inconclusive;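 also: plate controls were ZIKV-infected untreated cells for no effect and uninfected cells for full effect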). The essentials:
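Caspase activation in ZIKV-infected SNB-19 cells (2 FFU/cell, 6 h) measured by Caspase-Glo 3/7 luminescence after 30 min RT; compound pre-incubated 1 h; normalised to uninfected and infected controls.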

Test [6] can be described thus: qHTS Screen of the MIPE 4.0 Collection Against Ewings Sarcoma (RDES) (AID 1259252; active = well fitted curve in the direction sought with a large enough effect; an effect the other way counts as inactive or inconclusive; also: nearly all actives have a fitted effect of over 35% in size; also: potency is read from the fitted curve at half-maximal effect). The essentials:
(§1)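 Log-phase cells in RPMI with 5% FBS attached for 4 h, then received compounds as a titration for 48 h at 37C, 5% CO2. Viability was read by CellTiter-Glo luminescence and normalized to DMSO and no-cell wells.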

Test [7] in a line: qHTS Screen of the MIPE 4.0 Collection Against Ewings Sarcoma (TC71) (AID 1259253; active = well fitted curve in the direction sought with a large enough effect; an effect the other way counts as inactive or inconclusive; also: nearly all actives have a fitted effect of over 40% in size; also: potency is read from the fitted curve at half-maximal effect). A digest of the protocol:
as §1

Test [8] in a line: qHTS Screen of the MIPE 4.0 Collection Against Ewings Sarcoma (EW8) (AID 1259255; active = well fitted curve in the direction sought with a large enough effect; an effect the other way counts as inactive or inconclusive; also: nearly all actives have a fitted effect of over 35% in size; also: potency is read from the fitted curve at half-maximal effect;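 as to viability: 100% = DMSO-treated cells and 0% = medium-only wells without cells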). The essentials:
as §1

Test [9] can be described thus: Identifying Small Molecule Inhibitors of Pancreatic Cancer Stem Cells (A2780, Spheroid) (AID 1259357; active = well fitted curve in the direction sought with a large enough effect; an effect the other way counts as inactive or inconclusive;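 also: spheroids pre-formed over 14 days in stem cell medium on hydrogel; compound exposure lasted 48 h before the ATP luminescence read; 100% = DMSO treated cells and 0% = wells without cells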). To be noted: Potency: A2780 spheroid viability. The essentials:
(§2)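 Pre-formed 14-day tumor spheroids or adherent cells dosed and incubated 48 h, 37C, 5% CO2. Viability assessed by CellTiter-Glo.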

Test [10] in a line: Identifying Small Molecule Inhibitors of Pancreatic Cancer Stem Cells (SN12C, Adherent) (AID 1259358; active = well fitted curve in the direction sought with a large enough effect; an effect the other way counts as inactive or inconclusive;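 also: cell survival measured after 48 h of compound exposure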; also: potency is read from the fitted curve at half-maximal effect). The essentials: (§3)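 Spheroids grown 14 days in stem cell media on hydrogel-coated nonadherent plates; 2D lines seeded directly. Compounds added after 4 h attachment, 48 h at 37C, 5% CO2; CellTiter-Glo luminescence normalized to DMSO (no inhibition) and no-cell wells (full inhibition).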

A short description of test [11]: Identifying Small Molecule Inhibitors of Pancreatic Cancer Stem Cells (SN12C, Spheroid) (AID 1259360; active = well fitted curve in the direction sought with a large enough effect; an effect the other way counts as inactive or inconclusive;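 also: 100% = DMSO-treated cells and 0% = wells without cells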). To be noted: Potency: SN12C spheroid viability. The essentials:
as §2

A short description of test [12]: Identifying Small Molecule Inhibitors of Pancreatic Cancer Stem Cells (A278, Adherent) (AID 1259361; active = well fitted curve in the direction sought with a large enough effect; an effect the other way counts as inactive or inconclusive; also: nearly all actives have a fitted effect of over 35% in size;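 as to viability (% of control): 100% = DMSO-treated cells and 0% = cell-free media-only wells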). The essentials:
as §3

Test [13] in a line: Identifying Small Molecule Inhibitors of Pancreatic Cancer Stem Cells (Panc1, Adherent) (AID 1259362; active = well fitted curve in the direction sought with a large enough effect; an effect the other way counts as inactive or inconclusive; also: potency is read from the fitted curve at half-maximal effect;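 as to viability, % of control: compound exposure lasted 48 h before the viability read; plate controls were DMSO-treated cells for no effect and cell-free media wells for full effect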). To be noted: Potency: viability. The essentials:
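After a 4 h attachment period, compounds were pinned into wells and cultures held 48 h under standard incubator conditions. Viability was then measured as CellTiter-Glo luminescence following 10 min at room temperature.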

Test [14] can be described thus: qHTS Screen of the MIPE 4.0 Collection Against Ewings Sarcoma (TC32) (AID 1259256; active = well fitted curve in the direction sought with a large enough effect; an effect the other way counts as inactive or inconclusive; also: nearly all actives have a fitted effect of over 45% in size; also: potency is read from the fitted curve at half-maximal effect). The essentials:
as §1

Test [15] is described as follows: High-throughput drug toxicity screening in the BPDCN cell line Gen2.2 (AID 1224824).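 Also: cells exposed to compounds for 48 h before reading.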 To be noted: Gen2.2 BPDCN cells; at 45.8 µM (top of the series). The essentials:
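Gen2.2, 500 cells/well, phenol red-free RPMI/10% FBS/Pen-Strep; 48 h cpd, 37 °C/5% CO2; CTG lum, 15 min RT. Norm: DMSO = 100%, bortezomib 9.2 uM final = 0%.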

Test [16] is described as follows: P-glycoprotein substrates identified in KB-8-5-11 adenocarcinoma cell line, qHTS therapeutic library screen (AID 1346987; active = well fitted curve in the direction sought with a large enough effect; an effect the other way counts as inactive or inconclusive; also: potency is read from the fitted curve at half-maximal effect; nearly all actives have a fitted effect of over 65% in size). A digest of the protocol: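 Steps: plate 500 KB-8-5-11 cells/well in DMEM + 10% FCS (colchicine removed); pin compounds in dose-response; incubate 72 h, 37 degree C, 5% CO2; add CellTiter-Glo, 5 min; read luminescence.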

With `CC(C)CC(=O)Nc1n[nH]c2c1CN(C(=O)C1CCN(C)CC1)C2(C)C`, the values for the Potency in test [1] and in [2] were 0.0526 µM (active) and 0.264 µM (active), respectively.
For `CCOC(=O)C(C)Oc1cccc2c(=O)n(CC(=O)Nc3ccc4c(c3)OCCO4)ccc12` (stereo not given) the same measures were “inactive” and “inactive”.
As to `CC(NCc1ccc2c(c1)nc(NC(=O)c1ccc(-c3cn[nH]c3)s1)n2CC(C)(C)O)C(C)(C)C` (stereo not given), the Potency in test [1] is 0.0469 µM (active); in test [2], 0.0418 µM (active).
As for `NC(=O)c1ccc(-c2nc(-c3ccc4c(c3)OCCO4)c(-c3ccccn3)[nH]2)cc1`, the Potency in test [1] is 20.9 µM (active). Moreover, in test [2], the Potency entry is “inactive”.
As to `O=C(O)CCc1ccc(NCc2cccc(Oc3ccccc3)c2)cc1`, the Potency entry in [1] and in test [2] was “inactive” in each case.
As for `COc1ccc(-c2ccc3c(N4CCOCC4)nc(N4C[C@@H](C)O[C@@H](C)C4)nc3n2)cc1CO`, the Potency in [1] was 1.48 µM (active); in [2], 0.105 µM (active).
The matching figures for `C=CCc1cccc(/C=N/NC(=O)CN2CCN(Cc3ccccc3)CC2)c1O`: 4.69 µM (active) and 13.2 µM (active).
On to `CCCCc1nc2cc(C=CC(=O)NO)ccc2n1CCN(CC)CC`, for which the Potency in test [1] was 0.118 µM (active); in test [2], 0.264 µM (active).
As to `CC(=O)Nc1ccc(OC[C@](C)(O)C(=O)Nc2ccc([N+](=O)[O-])c(C(F)(F)F)c2)cc1`, the Potency result in [1], in test [2], in test [4], in test [5], in test [6] and in [7] was “inactive” each time. The Potency entry in test [8], in test [9], in test [10], in test [11] and in test [13] was “inactive” each time. In addition, in [3], the viability (% of control) turned out to be 106%. Further, the IC50 (viability decrease) result in [12] was “inactive”.
As for `CNC(=O)c1cc(Oc2ccc(NC(=O)Nc3cc(C(C)(C)C)nn3-c3ccc4ncccc4c3)c(F)c2)ccn1`, the values for the Potency in test [1] and in test [2] were 6.62 µM (active) and 23.5 µM (active), respectively.
Take `COCCn1c2c([n+](Cc3cnccn3)c1C)C(=O)c1ccccc1C2=O`: the Potency in test [2] is 0.0037 µM (active).
As for `C[C@@H](Oc1cc(-c2cnn(C3CCNCC3)c2)cnc1N)c1c(Cl)ccc(F)c1Cl`, the Potency was 16.6 µM (active) in [1] and 18.7 µM (active) in [2].
Consider `CC(C)(N)C(=O)N[C@H](COCc1ccccc1)C(=O)N1CCC2(CC1)CN(S(C)(=O)=O)c1ccccc12`, for which the Potency in test [1] is 18.7 µM (active); in test [2], 8.33 µM (active).
With `Cc1cc(C=c2sc3nc4ccccc4n3c2=O)c(C)n1-c1ccccc1`, the Potency in test [1] is 18.7 µM (active); in [2], 9.35 µM (active).
The matching figures for `Nc1nc(-c2nn(Cc3ccccc3F)c3ncccc23)nc(N)c1N1CCOCC1`: “inactive” and “inactive”.
For the compound `Cc1ccccc1-n1c(Cn2cnc3c(N)ncnc32)nc2cccc(C)c2c1=O`, the Potency in test [1] is 23.5 µM (active); in test [6] it was 1.18 µM (active); in [7], 1.87 µM (active); in test [8], 5.26 µM (active); in [14], 0.833 µM (active); in test [10], 18.7 µM (active). For the same compound, in test [3], the viability (% of control) was 9.3%. In addition, the Potency entry in [4], in [5] and in [13] was “inactive” in each case. Moreover, in [12], the IC50 (viability decrease) was 18.7 µM (active).
`O=C(NC1CCNCC1)c1[nH]ncc1NC(=O)c1c(Cl)cccc1Cl`: the Potency was 37.2 nM (active) and 105 nM (active) in test [1]; 29.6 nM (active) and 83.3 nM (active) in [2].
Regarding `CCC(=O)N[C@H]1CC[C@H](C(=O)N(C)c2ccc(-c3nc4ccccc4o3)cc2)C1`, the Potency in [1] and in [2] was 7.43 µM (active) each time.
As for `CNC(=O)c1cc(Oc2ccc(NC(=O)Nc3ccc(Cl)c(C(F)(F)F)c3)c(F)c2)ccn1`, the Potency was 20.9 µM (active) in [1] and 26.4 µM (active) in [2].
Regarding `Cc1[nH]c2ccccc2c1CCNCc1ccc(C=CC(=O)NO)cc1`, the figures for the Potency in [1] and in test [2] were 0.0105 µM (active) and 0.0296 µM (active), respectively.
The matching figures for `O=C(O)c1ccc2c(c1)nc(Nc1cccc(Cl)c1)c1ccncc12`: 5.26 µM (active) and 11.8 µM (active).
Turning to `C=CCON=C(C[C@H]1O[C@@H]2O[C@]3(C)CC[C@@H]4[C@H](C)CC[C@@H]([C@H]1C)[C@@]24OO3)[C@H]1O[C@@H]2O[C@]3(C)CC[C@H]4[C@H](C)CC[C@@H]([C@@H]1C)[C@@]24OO3`, the Potency in test [1] was 0.0166 µM (active); in [2], 0.235 µM (active); in test [6] it was 0.469 µM (active); in test [7], 0.418 µM (active); in [8], 0.296 µM (active); in test [10] it was 0.0935 µM (active). For the same compound, the Potency is 0.0662 µM (active) in test [13] and 16.6 µM (active) in [16]. For the same compound, the cell viability, % of control (lower = more cytotoxic) in [15] is 19.7%. For the same compound, the viability (% of control) in [3] turned out to be 23.2%. Also, the Potency result in test [5] was “inactive”. Further, in test [12], the IC50 (viability decrease) was 0.0526 µM (active).
Turning to `Cc1cn(-c2cc(NC(=O)c3ccc(C)c(Nc4nccc(-c5cccnc5)n4)c3)cc(C(F)(F)F)c2)cn1`, the Potency is 14.8 µM (active) in [1] and 26.4 µM (active) in test [2].
The matching figures for `c1ccc2c(CCNc3ccc(Nc4ccncc4)cc3)c[nH]c2c1`: 1.87 µM (active) and 20.9 µM (active).
As to `O=C(Oc1ccc([N+](=O)[O-])cc1)N1CCC(C(O)(c2ccc3c(c2)OCO3)c2ccc3c(c2)OCO3)CC1`, the Potency in [1] was 5.26 µM (active); in test [6], 16.6 µM (active). Further, the Potency result in test [2], in test [4], in test [5], in test [8], in test [14] and in test [9] was “inactive” in each case. Besides, the Potency entry in test [10], in test [11] and in [13] was “inactive” in each case. The cell viability, % of control (lower = more cytotoxic) in [15] is 40.5%. The viability (% of control) in test [3] was 64.3%.
